# Laboratory results: PubChem BioAssay
# How the values were obtained:
# [1] = system: Human papillomavirus type 1a protein E7 (residues 44-93); experiment: HPV1a E7 fragment binders on microarrays, primary screen, biochemical, small-molecule microarray, residues 44-93, 635 nm fluorescence (AID 1108); conditions: small-molecule microarray binding, fluorescence 635 nm; higher = more signal;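 further: E7 fragment applied at 1 µg/mL in TBST for 1 h at 4 C; score combines spot fluorescence with its signal to noise ratio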
# [2] = modulators of HCV replicon luciferase signal, primary screen, HCV replication inhibitor project, Huh7 cells, luciferase reporter (AID 1109); conditions: 48 h, higher = more signal;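 further: huh7 hepatoma cells harbouring a luciferase neomycin HCV replicon reporter; luciferase luminescence as measure of HCV replicon replication; test concentration not given here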
# [3] = molecular target: Left-right determination factor 2 (Homo sapiens) (UniProt O00292); experiment: LEFTY2 binders on small-molecule microarrays, primary screen, biochemical, small-molecule microarray, 635 nm fluorescence scan (AID 1110); conditions: LEFTY2 binding, higher = more signal
# [4] = molecular target: Calmodulin-1 (Homo sapiens) (UniProt P0DP23); experiment: CALM1 binders on microarrays, EGTA buffer, profiling panel, biochemical, small-molecule microarray, Cy5-labelled CALM1 (AID 1111); conditions: Cy5-CALM1 binding fluorescence, higher = more signal;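 further: labelled calmodulin applied in Tris saline Tween buffer holding calcium plus EGTA and DTT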
# [5] = molecular target: Calmodulin-1 (Homo sapiens) (UniProt P0DP23); experiment: calcium-bound CALM1 binders on microarrays, profiling panel, artefact control for SMM control-protein annotation, biochemical, small-molecule microarray, Cy5-labelled CALM1, plus calcium (AID 1112); conditions: Cy5-CALM1 binding fluorescence, higher = more signal;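 further: score merges spot fluorescence with signal to noise from triplicate slides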
# [6] = small-molecule microarray binders of probe aWnt5a, primary screen, biochemical, biotinylated probe, 635/667 nm fluorescence (AID 1113); conditions: higher = more signal;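 further: score merges 667 nm fluorescence intensity with signal-to-noise per printed feature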
# [7] = small-molecule microarray binders of probe aShh, primary screen, biochemical, biotinylated probe, 635/667 nm fluorescence (AID 1114); conditions: higher = more signal;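 further: probe is biotin-labelled aShh protein from a stem cell growth factor screen; measures binding of labelled protein to compounds printed on the slide; score merges feature fluorescence at 667 nm with signal-to-noise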
# [8] = small-molecule microarray binders of probe aNog, primary screen, biochemical, biotinylated probe, 635/667 nm fluorescence (AID 1115); conditions: higher = more signal;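 further: probe is biotinylated aNog protein used at 0.15 µg/mL for 1 h at 4 C; z-score combines 667 nm fluorescence of each spot with its signal to noise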
# [9] = molecular target: Torsin-1A-interacting protein 1 (Homo sapiens) (UniProt Q5JTV8); experiment: LAP1 binders from COS7 cell lysate, primary screen, small-molecule microarray, 635/667 nm fluorescence (AID 1116); conditions: COS7-hLAP1 lysate binding, 635 nm fluorescence, higher = more signal
# [10] = molecular target: Alpha-bungarotoxin (Bungarus multicinctus) (UniProt P60615); experiment: alpha-bungarotoxin binders on microarray, profiling panel, artefact control for SMM control protein annotation, biochemical, small-molecule microarray, Alexa647 label, 635/667 nm fluorescence (AID 1117); conditions: alpha-BTX-A647 binding fluorescence, higher = more signal
# Chain of Alpha-bungarotoxin (Bungarus multicinctus) (P60615 whole entry, looked up): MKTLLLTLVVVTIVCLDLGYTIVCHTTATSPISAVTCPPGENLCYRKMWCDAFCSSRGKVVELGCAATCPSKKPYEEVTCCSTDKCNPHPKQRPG
# Chain of Left-right determination factor 2 (Homo sapiens) (O00292 whole entry, looked up): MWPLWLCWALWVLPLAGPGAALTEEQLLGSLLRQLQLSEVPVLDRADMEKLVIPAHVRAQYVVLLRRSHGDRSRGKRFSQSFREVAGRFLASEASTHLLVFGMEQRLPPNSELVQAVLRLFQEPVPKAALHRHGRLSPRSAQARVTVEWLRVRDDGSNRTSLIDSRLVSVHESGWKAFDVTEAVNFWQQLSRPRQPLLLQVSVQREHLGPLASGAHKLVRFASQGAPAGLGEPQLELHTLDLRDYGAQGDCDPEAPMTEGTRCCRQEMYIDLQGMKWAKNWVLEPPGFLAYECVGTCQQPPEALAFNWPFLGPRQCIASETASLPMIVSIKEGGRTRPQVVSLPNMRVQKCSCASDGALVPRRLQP
# Chain of Torsin-1A-interacting protein 1 (Homo sapiens) (Q5JTV8 whole entry, looked up): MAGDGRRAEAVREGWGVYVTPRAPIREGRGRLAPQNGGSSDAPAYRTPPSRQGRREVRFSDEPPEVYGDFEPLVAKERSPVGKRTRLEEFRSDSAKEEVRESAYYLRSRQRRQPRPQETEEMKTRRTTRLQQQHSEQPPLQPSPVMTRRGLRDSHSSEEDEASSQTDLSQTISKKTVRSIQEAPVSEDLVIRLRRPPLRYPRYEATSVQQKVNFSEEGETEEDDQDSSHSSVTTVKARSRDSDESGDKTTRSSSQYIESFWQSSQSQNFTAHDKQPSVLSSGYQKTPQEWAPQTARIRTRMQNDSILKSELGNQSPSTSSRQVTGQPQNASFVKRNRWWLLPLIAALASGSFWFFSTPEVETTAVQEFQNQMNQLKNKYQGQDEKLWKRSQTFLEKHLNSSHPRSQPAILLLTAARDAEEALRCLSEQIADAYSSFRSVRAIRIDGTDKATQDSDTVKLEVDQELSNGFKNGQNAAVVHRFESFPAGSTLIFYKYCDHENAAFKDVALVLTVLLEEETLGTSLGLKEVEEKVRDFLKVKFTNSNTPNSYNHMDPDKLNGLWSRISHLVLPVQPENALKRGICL
Structure (SMILES),composite z-score [1],z-score [2],composite z-score [3],composite z-score [4],composite z-score [5],composite z-score [6],composite z-score [7],composite z-score [8],composite z-score [9],composite z-score [10]
COc1ccc([Si](C)(C)[C@H]2[C@H](CC(=O)N3CCC[C@H]3CO)O[C@@]3(C(=O)N(C)c4ccccc43)[C@@H]2C)cc1,0.442,-0.812,0.239,-0.13,0.297,-0.0721,-0.0368,-0.0094,1.13,0.557
COCCOC(=O)N1C(=O)[C@@]2(c3cc(C#CCC(C(=O)OC)C(=O)OC)ccc31)[C@H](C(N)=O)[C@H]1C(=O)O[C@H](c3ccccc3)[C@H](c3ccccc3)N1[C@@H]2c1ccccc1OCCO,1.31,-3.36,0.584,1.44,0.308,0.0297,-0.182,-0.263,0.146,0.899
CC(CO)N1C(=O)[C@@H]2[C@H]3C(=O)OCC=C[C@H]3OC23C=CCN(c2ccc4ccccc4c2)C(=O)[C@@H]13 (stereo not given in full),-1.55,-0.418,-2.64,-0.505,0.0117,-0.174,-0.0035,0.474,-1.14,-0.674
C=CCN1C(=O)[C@]2(O[C@H](CCO)[C@@H]([Si](C)(C)c3ccc(OC)cc3)[C@@H]2C)c2cc(N3C(=O)c4ccccc4Oc4ccccc43)ccc21,1.3,-5.05,0.28,1.2,0.323,-0.0203,-0.0709,-0.158,-0.0465,0.378
C=CCC(OC(C)=O)[C@@H]1[C@@H](N(Cc2cccc3ccccc23)C(=O)c2ccc(C)cc2)c2cc(OCCCO)ccc2N1C(=O)Cc1ccc2ccccc2c1 (stereo not given in full),-0.857,0.198,-0.163,1.1,0.709,-0.0718,-0.0553,0.0588,0.54,0.273
C=C(C)C1CN([C@H](CO)c2ccccc2)C(=O)/C1=C\c1ccccc1 (stereo not given in full),-0.165,-1.56,0.241,-0.565,-0.754,-0.144,-0.289,0.172,0.189,-0.173
CC(C)c1ccc(NN2C(C(O)c3ccccc3)C=CC3C(=O)N(c4ccccc4)C(=O)C32)cc1 (stereo not given),1.33,0.618,-0.636,0.793,0.7,0.235,0.171,0.0811,0.588,1.67
COC(=O)C(CC#Cc1ccc2c(c1)[C@]1(C(=O)N2)[C@H](c2ccc(OCCO)cc2)N2[C@H](c3ccccc3)[C@H](c3ccccc3)OC(=O)[C@H]2[C@@H]1C(N)=O)C(=O)OC,1.41,-1.68,-0.584,0.627,-0.113,-0.156,-0.123,-0.14,-0.358,1.4
CN1C(=O)C2C=CC(C(O)COCc3ccccc3)N(Nc3ccc([N+](=O)[O-])cc3[N+](=O)[O-])C2C1=O (stereo not given),0.826,-0.295,-0.759,-0.528,-0.626,0.173,-0.328,0.702,0.503,0.814
Cc1ccc(S(=O)(=O)N2[C@@H](c3ccccc3)C(C(=O)O)=CC[C@H]2c2ccc(F)cc2)cc1,1.46,-0.547,-1.25,-0.599,-0.388,0.108,-0.291,0.325,1.94,1.18
COC(=O)[C@H](Cc1ccccc1)N1CC(C)(OC)O[C@@H](Cc2ccccc2)[C@H]1/C=C/C1CC1 (stereo not given in full),0.208,-1.84,-0.17,-0.0441,-0.233,-0.0239,-0.198,0.0299,0.726,0.2
CC(C)(C)OC(=O)N1[C@@H](C=C(Br)Br)COC1(C)C,0.943,-0.213,0.514,-0.177,-0.41,-0.0944,-0.167,0.0051,1.29,0.398
COCCOC(=O)N1C(=O)[C@@]2(c3cc(C#CCNC(N)=O)ccc31)[C@H](c1ccc(O)cc1)N1[C@H](c3ccccc3)[C@H](c3ccccc3)OC(=O)[C@H]1[C@@H]2C(=O)N1CCc2cc(OC)c(OC)cc2C1,1.31,-0.281,0.266,0.111,0.118,0.586,-0.167,-0.25,0.712,0.857
COc1ccc(NN2C(C(O)c3ccccc3)C=CC3C(=O)N(C4CCCCC4)C(=O)C32)cc1 (stereo not given),1.45,-0.888,0.395,1.38,-0.15,0.0974,0.13,0.908,0.644,1.13
C=C(COC)/C(=C/C[C@@H](OC(=O)c1ccncc1)c1ccccc1OCCO)c1cnc2ccccc2c1,1.24,-2.8,1.14,0.528,-0.469,0.067,0.111,0.361,1.47,2.96
CC(C)c1ccc(NN2C(C(O)C3CCCCC3)C=CC3C(=O)N(c4ccccc4)C(=O)C32)cc1 (stereo not given),0.324,-0.482,0.176,2.23,0.842,0.0219,-0.144,0.302,0.678,1.9
CN1C(=O)C2C=CC(C(O)c3ccc(I)cc3)N(N(c3ccccc3)c3ccccc3)C2C1=O (stereo not given),-0.802,-1.55,-0.953,0.95,-0.0638,-0.0735,0.0469,0.878,-0.119,0.98
O=C1O[C@@H](c2ccccc2)[C@@H](c2ccccc2)N2[C@@H](c3ccc(OCCO)cc3)[C@]3(C(=O)Nc4ccc(C#CC5=CCCCC5)cc43)[C@@H](C(=O)Nc3nc4ccccc4s3)[C@H]12,0.597,-1.88,-0.005,0.516,-0.188,0.0243,-0.708,0.704,0.0065,0.4
